{"source": "PubChem BioAssay (EPA / NIEHS)", "note": "Values joined by “and” are separate entries in the source; they are usually repeats but may differ in a detail not shown here. Identical values can stand only once. Inconclusive results are not listed. Active and inactive are the calls of the source. The calls were made as follows, unless noted: active = hit-call score of the fitted dose curve at least 0.9, where 1 is the maximum; inactive = score below 0.9.", "data": [{"read-out": "not listed separately", "test": "BSK_3C_TissueFactor: BioMAP Diversity Plus: 3C Assay for Tissue Factor Biomarker Activity (AID 2282997)", "conditions": "BioMAP 3C HUVEC, tissue factor biomarker readout; actives raise or lower the signal", "how_it_was_run": "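Endothelial monolayers (human umbilical vein, primary) are dosed, incubated 24 h, and assayed for Tissue Factor by ELISA; DMSO serves as negative control for bidirectional fitting.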", "values": [{"smiles": "CNS(=O)(=O)C(F)(F)C(F)(F)C(F)(F)C(F)(F)C(F)(F)C(F)(F)C(F)(F)C(F)(F)F", "outcome": "inactive"}, {"smiles": "Cc1ccc(O)c(-n2nc3ccccc3n2)c1", "outcome": "inactive"}, {"smiles": "OC(O)C(F)(F)C(F)(F)F", "outcome": "inactive"}, {"smiles": "CC(C)CCCC(C)CCO", "note": "(stereo not given)", "AC50": "36.4 µM (active)"}, {"smiles": "C[C@]12CC[C@H]3C(=CCc4cc(O)ccc43)[C@@H]1CCC2=O", "outcome": "inactive"}, {"smiles": "O=C(O)CCC(F)(F)C(F)(F)C(F)(F)C(F)(F)C(F)(F)C(F)(F)C(F)(F)F", "outcome": "inactive"}, {"smiles": "CC1=CC2C3C=CC(C3)C2C1C", "note": "(stereo not given)", "outcome": "inactive"}, {"smiles": "O=C(Cl)C(F)(F)C(F)(F)C(F)(F)C(F)(F)C(F)(F)C(F)(F)F", "outcome": "inactive"}, {"smiles": "Nc1cc([N+](=O)[O-])cc(Cl)c1O", "outcome": "inactive"}, {"smiles": "O=C1C=CC(=O)N1c1ccc(Cc2ccc(N3C(=O)C=CC3=O)cc2)cc1", "AC50": "5.47 µM (active)"}, {"smiles": "NC(=O)C(F)(F)C(F)(F)C(F)(F)C(F)(F)C(F)(F)C(F)(F)C(F)(F)F", "outcome": "inactive"}, {"smiles": "C=CC(=O)OCC(F)(F)C(F)(F)C(F)(F)COC(=O)C=C", "AC50": "23.3 µM (active) and 14.6 µM (active)"}, {"smiles": "OCCCC(F)(F)C(F)(F)C(F)(F)C(F)(F)C(F)(F)C(F)(F)C(F)(F)C(F)(F)F", "AC50": "13.1 µM (active) and 26.1 µM (active)"}, {"smiles": "Cc1cc(O)c(C(C)(C)C)cc1C(C)(C)C", "AC50": "3.4 µM (active)"}]}, {"read-out": "not listed separately", "test": "BSK_3C_uPAR: BioMAP Diversity Plus: 3C Assay for Urokinase-type plasminogen activator receptor (uPAR) Biomarker Activity (AID 2282998)", "conditions": "BioMAP 3C HUVEC, uPAR biomarker ELISA; actives raise or lower the signal", "how_it_was_run": "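Dose primary human umbilical vein endothelial cells, incubate 24 h, measure cell-surface uPAR by ELISA, then fit the signal in both directions against the DMSO negative control.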", "values": [{"smiles": "CNS(=O)(=O)C(F)(F)C(F)(F)C(F)(F)C(F)(F)C(F)(F)C(F)(F)C(F)(F)C(F)(F)F", "outcome": "inactive"}, {"smiles": "Cc1ccc(O)c(-n2nc3ccccc3n2)c1", "outcome": "inactive"}, {"smiles": "OC(O)C(F)(F)C(F)(F)F", "outcome": "inactive"}, {"smiles": "CC(C)CCCC(C)CCO", "note": "(stereo not given)", "AC50": "26.7 µM (active)"}, {"smiles": "C[C@]12CC[C@H]3C(=CCc4cc(O)ccc43)[C@@H]1CCC2=O", "outcome": "inactive"}, {"smiles": "O=C(O)CCC(F)(F)C(F)(F)C(F)(F)C(F)(F)C(F)(F)C(F)(F)C(F)(F)F", "outcome": "inactive"}, {"smiles": "CC1=CC2C3C=CC(C3)C2C1C", "note": "(stereo not given)", "outcome": "inactive"}, {"smiles": "O=C(Cl)C(F)(F)C(F)(F)C(F)(F)C(F)(F)C(F)(F)C(F)(F)F", "outcome": "inactive"}, {"smiles": "Nc1cc([N+](=O)[O-])cc(Cl)c1O", "outcome": "inactive"}, {"smiles": "O=C1C=CC(=O)N1c1ccc(Cc2ccc(N3C(=O)C=CC3=O)cc2)cc1", "AC50": "5.81 µM (active)"}, {"smiles": "NC(=O)C(F)(F)C(F)(F)C(F)(F)C(F)(F)C(F)(F)C(F)(F)C(F)(F)F", "outcome": "inactive"}, {"smiles": "C=CC(=O)OCC(F)(F)C(F)(F)C(F)(F)COC(=O)C=C", "AC50": "30 µM (active) and 48.5 µM (active)"}, {"smiles": "OCCCC(F)(F)C(F)(F)C(F)(F)C(F)(F)C(F)(F)C(F)(F)C(F)(F)C(F)(F)F", "AC50": "19.6 µM (active) and 42.2 µM (active)"}, {"smiles": "Cc1cc(O)c(C(C)(C)C)cc1C(C)(C)C", "AC50": "3.82 µM (active)"}]}, {"read-out": "not listed separately", "test": "BSK_3C_VCAM1: BioMAP Diversity Plus: 3C Assay for Vascular cell adhesion molecule 1 (VCAM1) Biomarker Activity (AID 2282999)", "conditions": "BioMAP 3C HUVEC, VCAM1 ELISA, cytokine-stimulated; actives raise or lower the signal", "how_it_was_run": "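Human umbilical vein endothelial cells were dosed with compound for 24 h, after which cell-surface VCAM-1 was quantified by ELISA. Bidirectional curve fitting used DMSO as negative control and activity baseline.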", "values": [{"smiles": "Cc1ccc(O)c(-n2nc3ccccc3n2)c1", "outcome": "inactive"}, {"smiles": "CC(C)CCCC(C)CCO", "note": "(stereo not given)", "AC50": "33.9 µM (active)"}, {"smiles": "O=C(O)CCC(F)(F)C(F)(F)C(F)(F)C(F)(F)C(F)(F)C(F)(F)C(F)(F)F", "outcome": "inactive"}, {"smiles": "O=C(Cl)C(F)(F)C(F)(F)C(F)(F)C(F)(F)C(F)(F)C(F)(F)F", "outcome": "inactive"}, {"smiles": "Nc1cc([N+](=O)[O-])cc(Cl)c1O", "outcome": "inactive"}, {"smiles": "OCCCC(F)(F)C(F)(F)C(F)(F)C(F)(F)C(F)(F)C(F)(F)C(F)(F)C(F)(F)F", "AC50": "39.9 µM (active) and 46 µM (active)"}]}, {"read-out": "not listed separately", "test": "BSK_4H_Eotaxin3: BioMAP Diversity Plus: 4H Assay for Eotaxin 3 Biomarker Activity (AID 2283000);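 as to outcome: CCL26 protein level quantified by ELISA in parallel with SRB cytotoxicity check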", "conditions": "primary human endothelial cells (HUVEC); actives raise or lower the signal", "how_it_was_run": "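ELISA quantitation of CCL26 (Eotaxin-3) protein from chemically dosed human vascular endothelial cells at 24 h; increases and decreases both scored relative to DMSO-treated baseline.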", "values": [{"smiles": "CNS(=O)(=O)C(F)(F)C(F)(F)C(F)(F)C(F)(F)C(F)(F)C(F)(F)C(F)(F)C(F)(F)F", "outcome": "inactive"}, {"smiles": "Cc1ccc(O)c(-n2nc3ccccc3n2)c1", "outcome": "inactive"}, {"smiles": "OC(O)C(F)(F)C(F)(F)F", "outcome": "inactive"}, {"smiles": "CC(C)CCCC(C)CCO", "note": "(stereo not given)", "AC50": "36.5 µM (active)"}, {"smiles": "C[C@]12CC[C@H]3C(=CCc4cc(O)ccc43)[C@@H]1CCC2=O", "outcome": "inactive"}, {"smiles": "O=C(O)CCC(F)(F)C(F)(F)C(F)(F)C(F)(F)C(F)(F)C(F)(F)C(F)(F)F", "outcome": "inactive"}, {"smiles": "CC1=CC2C3C=CC(C3)C2C1C", "note": "(stereo not given)", "outcome": "inactive"}, {"smiles": "O=C(Cl)C(F)(F)C(F)(F)C(F)(F)C(F)(F)C(F)(F)C(F)(F)F", "outcome": "inactive"}, {"smiles": "Nc1cc([N+](=O)[O-])cc(Cl)c1O", "outcome": "inactive"}, {"smiles": "O=C1C=CC(=O)N1c1ccc(Cc2ccc(N3C(=O)C=CC3=O)cc2)cc1", "AC50": "6.05 µM (active)"}, {"smiles": "NC(=O)C(F)(F)C(F)(F)C(F)(F)C(F)(F)C(F)(F)C(F)(F)C(F)(F)F", "outcome": "inactive"}, {"smiles": "C=CC(=O)OCC(F)(F)C(F)(F)C(F)(F)COC(=O)C=C", "AC50": "9.89 µM (active) and 8.33 µM (active)"}, {"smiles": "OCCCC(F)(F)C(F)(F)C(F)(F)C(F)(F)C(F)(F)C(F)(F)C(F)(F)C(F)(F)F", "AC50": "18.9 µM (active) and 31.8 µM (active)"}, {"smiles": "Cc1cc(O)c(C(C)(C)C)cc1C(C)(C)C", "AC50": "4.12 µM (active)"}]}, {"target": "human Peroxisome Proliferator-activated Receptor alpha (PPARa), PPARA (gene 5465) (UniProt Q07869)", "sequence (Q07869 whole entry, looked up)": "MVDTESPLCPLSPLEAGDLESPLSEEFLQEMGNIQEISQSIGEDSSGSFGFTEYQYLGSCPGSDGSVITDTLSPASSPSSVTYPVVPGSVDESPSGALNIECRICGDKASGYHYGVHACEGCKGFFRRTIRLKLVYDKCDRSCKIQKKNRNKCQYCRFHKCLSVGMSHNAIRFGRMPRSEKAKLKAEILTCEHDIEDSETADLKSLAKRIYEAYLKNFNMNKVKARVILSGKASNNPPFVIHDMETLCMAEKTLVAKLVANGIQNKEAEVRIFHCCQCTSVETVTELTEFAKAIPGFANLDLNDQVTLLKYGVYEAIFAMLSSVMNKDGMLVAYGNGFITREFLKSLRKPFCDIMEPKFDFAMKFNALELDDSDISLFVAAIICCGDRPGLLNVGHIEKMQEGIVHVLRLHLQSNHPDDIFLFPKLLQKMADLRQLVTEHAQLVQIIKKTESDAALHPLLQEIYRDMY", "test": "ATG_PPARa_TRANS: Attagene TRANS-FACTORIAL HepG2 Assay for human Peroxisome Proliferator-activated Receptor alpha (PPARa) (AID 2283001; active = hit-call score of the fitted dose curve at least 0.9, where 1 is the maximum;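 as to AC50: potency for gain of reporter signal over DMSO so agonist or activator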)", "conditions": "not given", "how_it_was_run": "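Gain-of-signal endpoint: reporter mRNA induction relative to DMSO, detected by fluorescent RT-PCR and capillary electrophoresis. HepG2 cells transiently carried GAL4-UAS-driven reporter units plus NR-Gal4 fusion; exposure lasted 24 h.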", "values": [{"smiles": "F[Si-2](F)(F)(F)(F)F", "outcome": "inactive"}, {"smiles": "CNS(=O)(=O)C(F)(F)C(F)(F)C(F)(F)C(F)(F)C(F)(F)C(F)(F)C(F)(F)C(F)(F)F", "outcome": "inactive"}, {"smiles": "COc1ccccc1C=O", "outcome": "inactive"}, {"smiles": "CSc1ccc(Cl)cc1", "outcome": "inactive"}, {"smiles": "Cc1ccc(O)c(-n2nc3ccccc3n2)c1", "outcome": "inactive"}, {"smiles": "CC(C)Nc1ccc(NC(C)C)c2c1C(=O)c1ccccc1C2=O", "outcome": "inactive"}, {"smiles": "CC1=CCC2C(=O)OC(=O)C2C1", "note": "(stereo not given)", "outcome": "inactive"}, {"smiles": "C#CC(O)CCC", "note": "(stereo not given)", "outcome": "inactive"}, {"smiles": "OC(O)C(F)(F)C(F)(F)F", "outcome": "inactive"}, {"smiles": "CC(C)CCCC(C)CCO", "note": "(stereo not given)", "outcome": "inactive"}, {"smiles": "CCC/C=C/CO", "outcome": "inactive"}, {"smiles": "CC(C)OC=O", "outcome": "inactive"}, {"smiles": "CC1=CCC(=O)O1", "outcome": "inactive"}, {"smiles": "CCc1cccc(C)c1N(C(=O)C(=O)O)C(C)COC", "note": "(stereo not given)", "outcome": "inactive"}, {"smiles": "C[C@]12CC[C@H]3C(=CCc4cc(O)ccc43)[C@@H]1CCC2=O", "outcome": "inactive"}, {"smiles": "CC(C)OC(=O)COc1ccc(Cl)cc1Cl", "outcome": "inactive"}, {"smiles": "O=C(O)CCC(F)(F)C(F)(F)C(F)(F)C(F)(F)C(F)(F)C(F)(F)C(F)(F)F", "outcome": "inactive"}, {"smiles": "O=C(Cl)C(F)(F)C(F)(F)C(F)(F)C(F)(F)C(F)(F)C(F)(F)F", "AC50": "10.9 µM (active)"}, {"smiles": "Nc1cc([N+](=O)[O-])cc(Cl)c1O", "outcome": "inactive"}, {"smiles": "c1ccc(C[P+](c2ccccc2)(c2ccccc2)c2ccccc2)cc1", "outcome": "inactive"}, {"smiles": "O=C1C=CC(=O)N1c1ccc(Cc2ccc(N3C(=O)C=CC3=O)cc2)cc1", "outcome": "inactive"}, {"smiles": "CC(C)(C)C(=O)C1C(=O)c2ccccc2C1=O", "outcome": "inactive"}, {"smiles": "NC(=O)C(F)(F)C(F)(F)C(F)(F)C(F)(F)C(F)(F)C(F)(F)C(F)(F)F", "AC50": "86.9 µM (active)"}, {"smiles": "C=CC(=O)OCC(F)(F)C(F)(F)C(F)(F)COC(=O)C=C", "outcome": "inactive"}, {"smiles": "N#Cc1ccccc1O", "outcome": "inactive"}, {"smiles": "CCCCCCCCCCCC(=O)Cl", "outcome": "inactive"}, {"smiles": "COC(=O)c1ccc(C=O)cc1", "outcome": "inactive"}]}]}
